Assay results as given in PubChem BioAssay AID1159580 (chemical genetic matrix, 2015).
Among all 5,500 compounds or so, about 2,000 (36%) were called active. Roughly 18% stayed inconclusive and do not appear here. Cut-off read from the data, not from the text of the source: active = normalized growth mostly below about 0.91 (no sharp cut-off); inconclusive = no clear call, values can overlap the other calls; inactive = mostly above about 0.92. The list shows a part of the results.

Experiment: chemical genetic growth profiling, strain panel (AID 1159580);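 note: tested at 20 µM; growth read once vehicle control cultures reached saturation at 30 °C; 1 = growth at the plate median or of vehicle wells; lower values mean less growth of the strain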
Conditions: growth OD

Measured: normalized growth

COc1ccc2c3c1O[C@H]1C[C@@H](O)C=C[C@@]31CCN(C)C2
inactive: S. cerevisiae deletion strains, locus YJR075W, strain HOC1, hits give low values 0.947 | S. cerevisiae deletion strains, locus YKL009W, strain mrt4, hits give low values 1.02 | S. cerevisiae deletion strains, locus YKL068W, hits give low values 1.02 | S. cerevisiae deletion strains, locus YKL085W, strain MDH1 (second series), hits give low values 1 | S. cerevisiae deletion strains, locus YKL085W, strain MDH1, hits give low values 1 | S. cerevisiae deletion strains, locus YKL160W, strain elf1, hits give low values 0.996 | S. cerevisiae deletion strains, locus YKL190W, strain CNB1, hits give low values 1.01 | S. cerevisiae deletion strains, locus YKR001C, strain vps1, hits give low values 1.03 | S. cerevisiae deletion strains, locus YKR026C, strain gcn3, hits give low values 0.974 | S. cerevisiae deletion strains, locus YKR091W, strain srl3, hits give low values 0.99 | S. cerevisiae deletion strains, locus YLL001W, strain dnm1, hits give low values 0.996 | S. cerevisiae deletion strains, locus YLL026W, hits give low values 0.995 | S. cerevisiae deletion strains, locus YLL041C, strain sdh2, hits give low values 0.999 | S. cerevisiae deletion strains, locus YLR027C, strain aat2, hits give low values 0.989 | S. cerevisiae deletion strains, locus YLR039C, strain RIC1, hits give low values 1.06 | S. cerevisiae deletion strains, locus YLR058C, strain SHM2, hits give low values 1.01 | S. cerevisiae deletion strains, locus YLR102C, strain apc9, hits give low values 1.02 | S. cerevisiae deletion strains, locus YLR113W, strain HOG1, hits give low values 1.01 | S. cerevisiae deletion strains, locus YLR221C, strain rsa3, hits give low values 1.02 | S. cerevisiae deletion strains, locus YLR258W, strain gsy2, hits give low values 1 | S. cerevisiae deletion strains, locus YLR262C, strain YPT6 (second series), hits give low values 0.984 | S. cerevisiae deletion strains, locus YLR262C, strain YPT6, hits give low values 1.02 | S. cerevisiae deletion strains, locus YLR268W, strain sec22, hits give low values 0.993 | S. cerevisiae deletion strains, locus YLR320W, strain mms22, hits give low values 1.01 | S. cerevisiae deletion strains, locus YLR330W, strain CHS5, hits give low values 1.01 | S. cerevisiae deletion strains, locus YLR342W, strain FKS1 (second series), hits give low values 1.08 | S. cerevisiae deletion strains, locus YLR342W, strain FKS1, hits give low values 1.01 | S. cerevisiae deletion strains, locus YLR357W, strain rsc2, hits give low values 0.962 | S. cerevisiae deletion strains, locus YLR370C, strain arc18, hits give low values 1 | S. cerevisiae deletion strains, locus YLR371W, strain rom2, hits give low values 1.02 | S. cerevisiae deletion strains, locus YLR384C, strain iki3, hits give low values 1.01 | S. cerevisiae deletion strains, locus YLR418C, strain cdc73, hits give low values 0.991 | S. cerevisiae deletion strains, locus YML016C, strain PPZ1, hits give low values 1 | S. cerevisiae deletion strains, locus YML032C, strain rad52, hits give low values 1.04 | S. cerevisiae deletion strains, locus YML120C, strain ndi1, hits give low values 0.979 | S. cerevisiae deletion strains, locus YML124C, strain tub3, hits give low values 1.01 | S. cerevisiae deletion strains, locus YMR058W, strain fet3, hits give low values 0.989 | S. cerevisiae deletion strains, locus YMR078C, strain ctf18, hits give low values 1.03 | S. cerevisiae deletion strains, locus YMR125W, strain sto1, hits give low values 0.965 | S. cerevisiae deletion strains, locus YMR129W, hits give low values 1.01 | S. cerevisiae deletion strains, locus YMR205C, strain PFK2, hits give low values 0.992 | S. cerevisiae deletion strains, locus YMR223W, strain ubp8, hits give low values 1.04 | S. cerevisiae deletion strains, locus YMR231W, strain pep5, hits give low values 1 | S. cerevisiae deletion strains, locus YMR263W, strain SAP30, hits give low values 0.991 | S. cerevisiae deletion strains, locus YMR307W, strain GAS1, hits give low values 1.06 | S. cerevisiae deletion strains, locus YNL067W, strain RPL9B, hits give low values 0.989 | S. cerevisiae deletion strains, locus YNL071W, strain lat1, hits give low values 1.01 | S. cerevisiae deletion strains, locus YNL128W, strain TEP1, hits give low values 0.974 | S. cerevisiae deletion strains, locus YNL153C, strain GIM3, hits give low values 0.982 | S. cerevisiae deletion strains, locus YNL183C, strain NPR1, hits give low values 0.948 | S. cerevisiae deletion strains, locus YNL209W, strain ssb2, hits give low values 1 | S. cerevisiae deletion strains, locus YNL233W, strain BNI4, hits give low values 0.995 | S. cerevisiae deletion strains, locus YNL248C, strain rpa49, hits give low values 0.996 | S. cerevisiae deletion strains, locus YNL250W, strain rad50, hits give low values 1.01 | S. cerevisiae deletion strains, locus YNL271C, strain bni1, hits give low values 1.02 | S. cerevisiae deletion strains, locus YNL298W, strain CLA4, hits give low values 1.03 | S. cerevisiae deletion strains, locus YNL307C, strain MCK1, hits give low values 1.05 | S. cerevisiae deletion strains, locus YNL322C, strain KRE1 (second series), hits give low values 1 | S. cerevisiae deletion strains, locus YNL322C, strain KRE1, hits give low values 1.01 | S. cerevisiae deletion strains, locus YNR049C, strain mso1, hits give low values 1.01 | S. cerevisiae deletion strains, locus YNR052C, strain pop2, hits give low values 1.02 | S. cerevisiae deletion strains, locus YOL006C, strain TOP1, hits give low values 1.03 | S. cerevisiae deletion strains, locus YOL012C, strain htz1 0.856 | S. cerevisiae deletion strains, locus YOL147C, strain pex11, hits give low values 1.01 | S. cerevisiae deletion strains, locus YOR001W, strain rrp6, hits give low values 0.996 | S. cerevisiae deletion strains, locus YOR061W, strain CKA2, hits give low values 1.01 | S. cerevisiae deletion strains, locus YOR069W, strain VPS5, hits give low values 1.01 | S. cerevisiae deletion strains, locus YOR070C, strain gyp1, hits give low values 1.01 | S. cerevisiae deletion strains, locus YOR080W, strain dia2, hits give low values 0.994 | S. cerevisiae deletion strains, locus YOR083W, strain WHI5, hits give low values 0.988 | S. cerevisiae deletion strains, locus YOR106W, strain vam3, hits give low values 1 | S. cerevisiae deletion strains, locus YOR136W, strain idh2, hits give low values 1.02 | S. cerevisiae deletion strains, locus YOR144C, strain elg1, hits give low values 1.01 | S. cerevisiae deletion strains, locus YOR184W, strain ser1, hits give low values 1.06 | S. cerevisiae deletion strains, locus YOR231W, strain MKK1, hits give low values 0.987 | S. cerevisiae deletion strains, locus YOR265W, strain rbl2, hits give low values 1 | S. cerevisiae deletion strains, locus YOR270C, strain vph1, hits give low values 0.965 | S. cerevisiae deletion strains, locus YOR290C, strain snf2, hits give low values 1.01 | S. cerevisiae deletion strains, locus YOR316C, strain cot1, hits give low values 1.02 | S. cerevisiae deletion strains, locus YPL051W, strain arl3, hits give low values 0.988 | S. cerevisiae deletion strains, locus YPL055C, strain LGE1, hits give low values 0.935 | S. cerevisiae deletion strains, locus YPL078C, strain atp4, hits give low values 1 | S. cerevisiae deletion strains, locus YPL106C, strain sse1, hits give low values 1.01 | S. cerevisiae deletion strains, locus YPL240C, strain hsp82, hits give low values 1.03 | S. cerevisiae deletion strains, locus YPL241C, strain CIN2, hits give low values 1.01 | S. cerevisiae deletion strains, locus YPL256C, strain CLN2, hits give low values 1.01 | S. cerevisiae deletion strains, locus YPR119W, strain clb2, hits give low values 1 | S. cerevisiae deletion strains, locus YPR141C, strain kar3, hits give low values 1.01 | S. cerevisiae deletion strains, locus YPR163C, strain tif3, hits give low values 1.01 | S. cerevisiae deletion strains, locus YPR167C, strain met16, hits give low values 1.01 | S. cerevisiae deletion strains, strain wtn01, hits give low values 1 | S. cerevisiae strains, strain wild type, hits give low values 1.02
